Data as given in PubChem BioAssay AID1159580 (chemical genetic matrix, 2015).
Where “and” joins values, the source holds several entries; their conditions need not be identical. Identical values can stand only once. In all, about 5,500 compounds went through this assay and about 2,000 (36%) were called active. Another 18% or so got no clear call; they are omitted. Rule as the data show it: active = normalized growth mostly below about 0.91 (no sharp cut-off); inconclusive = no clear call, values can overlap the other calls; inactive = mostly above about 0.92. Some of the results follow.

Assay: chemical genetic growth profiling, strain panel (AID 1159580);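 also: tested at 20 µM; growth read once vehicle control cultures reached saturation at 30 °C; 1 = growth at the plate median or of vehicle wells; lower values mean less growth of the strain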
Conditions: growth OD

Measured: normalized growth

NCCCS(=O)(=O)O
inactive: S. cerevisiae deletion strains, locus YKL068W, hits give low values 0.995 | S. cerevisiae deletion strains, locus YKL085W, strain MDH1 (second series), hits give low values 0.986 | S. cerevisiae deletion strains, locus YKL085W, strain MDH1, hits give low values 0.986 | S. cerevisiae deletion strains, locus YKL160W, strain elf1, hits give low values 1 | S. cerevisiae deletion strains, locus YKL190W, strain CNB1, hits give low values 0.993 | S. cerevisiae deletion strains, locus YKR001C, strain vps1, hits give low values 0.994 | S. cerevisiae deletion strains, locus YKR026C, strain gcn3, hits give low values 1 | S. cerevisiae deletion strains, locus YKR091W, strain srl3, hits give low values 1.01 | S. cerevisiae deletion strains, locus YLL001W, strain dnm1, hits give low values 1.03 | S. cerevisiae deletion strains, locus YLL026W, hits give low values 1.01 | S. cerevisiae deletion strains, locus YLL041C, strain sdh2, hits give low values 1.01 | S. cerevisiae deletion strains, locus YLR027C, strain aat2, hits give low values 0.996 | S. cerevisiae deletion strains, locus YLR039C, strain RIC1, hits give low values 0.986 | S. cerevisiae deletion strains, locus YLR058C, strain SHM2, hits give low values 0.965 | S. cerevisiae deletion strains, locus YLR102C, strain apc9, hits give low values 0.993 | S. cerevisiae deletion strains, locus YLR113W, strain HOG1, hits give low values 0.954 | S. cerevisiae deletion strains, locus YLR221C, strain rsa3, hits give low values 1.01 | S. cerevisiae deletion strains, locus YLR258W, strain gsy2, hits give low values 1.01 | S. cerevisiae deletion strains, locus YLR262C, strain YPT6 (second series), hits give low values 1.02 | S. cerevisiae deletion strains, locus YLR262C, strain YPT6, hits give low values 1.05 | S. cerevisiae deletion strains, locus YLR268W, strain sec22, hits give low values 1.04 | S. cerevisiae deletion strains, locus YLR320W, strain mms22, hits give low values 1.01 | S. cerevisiae deletion strains, locus YLR330W, strain CHS5, hits give low values 0.983 | S. cerevisiae deletion strains, locus YLR342W, strain FKS1 (second series), hits give low values 0.99 | S. cerevisiae deletion strains, locus YLR342W, strain FKS1, hits give low values 1.02 | S. cerevisiae deletion strains, locus YLR357W, strain rsc2, hits give low values 1.04 | S. cerevisiae deletion strains, locus YLR370C, strain arc18, hits give low values 1.01 | S. cerevisiae deletion strains, locus YLR371W, strain rom2, hits give low values 0.934 | S. cerevisiae deletion strains, locus YLR384C, strain iki3, hits give low values 1.01 | S. cerevisiae deletion strains, locus YLR418C, strain cdc73, hits give low values 1.01 | S. cerevisiae deletion strains, locus YML016C, strain PPZ1, hits give low values 0.984 | S. cerevisiae deletion strains, locus YML032C, strain rad52, hits give low values 0.994 | S. cerevisiae deletion strains, locus YML120C, strain ndi1, hits give low values 1.02 | S. cerevisiae deletion strains, locus YML124C, strain tub3, hits give low values 0.987 | S. cerevisiae deletion strains, locus YMR058W, strain fet3, hits give low values 1.04 | S. cerevisiae deletion strains, locus YMR078C, strain ctf18, hits give low values 0.999 | S. cerevisiae deletion strains, locus YMR125W, strain sto1, hits give low values 1.02 | S. cerevisiae deletion strains, locus YMR129W, hits give low values 1.01 | S. cerevisiae deletion strains, locus YMR205C, strain PFK2, hits give low values 1.02 | S. cerevisiae deletion strains, locus YMR223W, strain ubp8, hits give low values 0.96 | S. cerevisiae deletion strains, locus YMR231W, strain pep5, hits give low values 1.02 | S. cerevisiae deletion strains, locus YMR263W, strain SAP30, hits give low values 0.977 | S. cerevisiae deletion strains, locus YMR307W, strain GAS1, hits give low values 0.971 | S. cerevisiae deletion strains, locus YNL067W, strain RPL9B, hits give low values 1.01 | S. cerevisiae deletion strains, locus YNL071W, strain lat1, hits give low values 1.03 | S. cerevisiae deletion strains, locus YNL128W, strain TEP1, hits give low values 0.974 | S. cerevisiae deletion strains, locus YNL153C, strain GIM3, hits give low values 0.991 and 1.01 | S. cerevisiae deletion strains, locus YNL175C, strain NOP13, hits give low values 1 | S. cerevisiae deletion strains, locus YNL183C, strain NPR1, hits give low values 0.937 | S. cerevisiae deletion strains, locus YNL197C, strain WHI3, hits give low values 1.01 | S. cerevisiae deletion strains, locus YNL209W, strain ssb2, hits give low values 1.01 | S. cerevisiae deletion strains, locus YNL224C, strain SQS1, hits give low values 1.01 | S. cerevisiae deletion strains, locus YNL233W, strain BNI4, hits give low values 0.987 | S. cerevisiae deletion strains, locus YNL248C, strain rpa49, hits give low values 0.959 | S. cerevisiae deletion strains, locus YNL250W, strain rad50, hits give low values 0.976 | S. cerevisiae deletion strains, locus YNL271C, strain bni1, hits give low values 0.999 | S. cerevisiae deletion strains, locus YNL298W, strain CLA4, hits give low values 0.967 | S. cerevisiae deletion strains, locus YNL307C, strain MCK1, hits give low values 0.998 | S. cerevisiae deletion strains, locus YNL322C, strain KRE1 (second series), hits give low values 1.01 | S. cerevisiae deletion strains, locus YNL322C, strain KRE1, hits give low values 0.987 | S. cerevisiae deletion strains, locus YNR049C, strain mso1, hits give low values 1.01 | S. cerevisiae deletion strains, locus YNR052C, strain pop2, hits give low values 0.969 | S. cerevisiae deletion strains, locus YOL006C, strain TOP1, hits give low values 1.02 | S. cerevisiae deletion strains, locus YOL012C, strain htz1 0.962 | S. cerevisiae deletion strains, locus YOL147C, strain pex11, hits give low values 0.989 | S. cerevisiae deletion strains, locus YOR001W, strain rrp6, hits give low values 1.01 | S. cerevisiae deletion strains, locus YOR061W, strain CKA2, hits give low values 0.965 | S. cerevisiae deletion strains, locus YOR069W, strain VPS5, hits give low values 0.984 | S. cerevisiae deletion strains, locus YOR070C, strain gyp1, hits give low values 1.01 | S. cerevisiae deletion strains, locus YOR080W, strain dia2, hits give low values 1.03 | S. cerevisiae deletion strains, locus YOR083W, strain WHI5 (second series), hits give low values 1.02 | S. cerevisiae deletion strains, locus YOR083W, strain WHI5, hits give low values 1 | S. cerevisiae deletion strains, locus YOR106W, strain vam3, hits give low values 1.01 | S. cerevisiae deletion strains, locus YOR136W, strain idh2, hits give low values 0.981 | S. cerevisiae deletion strains, locus YOR144C, strain elg1, hits give low values 0.998 | S. cerevisiae deletion strains, locus YOR184W, strain ser1, hits give low values 0.983 | S. cerevisiae deletion strains, locus YOR231W, strain MKK1, hits give low values 0.976 | S. cerevisiae deletion strains, locus YOR265W, strain rbl2, hits give low values 1.02 | S. cerevisiae deletion strains, locus YOR270C, strain vph1, hits give low values 1.09 | S. cerevisiae deletion strains, locus YOR290C, strain snf2, hits give low values 1.01 | S. cerevisiae deletion strains, locus YOR316C, strain cot1, hits give low values 0.981 | S. cerevisiae deletion strains, locus YPL051W, strain arl3, hits give low values 1.01 | S. cerevisiae deletion strains, locus YPL055C, strain LGE1, hits give low values 0.993 | S. cerevisiae deletion strains, locus YPL078C, strain atp4, hits give low values 1.02 | S. cerevisiae deletion strains, locus YPL106C, strain sse1, hits give low values 1.01 | S. cerevisiae deletion strains, locus YPL240C, strain hsp82, hits give low values 1.03 | S. cerevisiae deletion strains, locus YPL241C, strain CIN2, hits give low values 0.997 | S. cerevisiae deletion strains, locus YPL256C, strain CLN2, hits give low values 0.964 | S. cerevisiae deletion strains, locus YPR119W, strain clb2, hits give low values 0.987 | S. cerevisiae deletion strains, locus YPR141C, strain kar3, hits give low values 0.973 | S. cerevisiae deletion strains, locus YPR163C, strain tif3, hits give low values 0.998 | S. cerevisiae deletion strains, locus YPR167C, strain met16, hits give low values 1 | S. cerevisiae deletion strains, strain wtn01, hits give low values 0.958 | S. cerevisiae strains, strain wild type, hits give low values 0.984
